Screening results: PubChem, NMMLSC
Anthrax LF prot: anthrax lethal factor protease inhibition; hit rate 0.12% among 360,000; AID 588501; multiplex microsphere protease cleavage assay, LF; inhibition, % at 10 µM
Target sequence (P15917 whole entry, looked up): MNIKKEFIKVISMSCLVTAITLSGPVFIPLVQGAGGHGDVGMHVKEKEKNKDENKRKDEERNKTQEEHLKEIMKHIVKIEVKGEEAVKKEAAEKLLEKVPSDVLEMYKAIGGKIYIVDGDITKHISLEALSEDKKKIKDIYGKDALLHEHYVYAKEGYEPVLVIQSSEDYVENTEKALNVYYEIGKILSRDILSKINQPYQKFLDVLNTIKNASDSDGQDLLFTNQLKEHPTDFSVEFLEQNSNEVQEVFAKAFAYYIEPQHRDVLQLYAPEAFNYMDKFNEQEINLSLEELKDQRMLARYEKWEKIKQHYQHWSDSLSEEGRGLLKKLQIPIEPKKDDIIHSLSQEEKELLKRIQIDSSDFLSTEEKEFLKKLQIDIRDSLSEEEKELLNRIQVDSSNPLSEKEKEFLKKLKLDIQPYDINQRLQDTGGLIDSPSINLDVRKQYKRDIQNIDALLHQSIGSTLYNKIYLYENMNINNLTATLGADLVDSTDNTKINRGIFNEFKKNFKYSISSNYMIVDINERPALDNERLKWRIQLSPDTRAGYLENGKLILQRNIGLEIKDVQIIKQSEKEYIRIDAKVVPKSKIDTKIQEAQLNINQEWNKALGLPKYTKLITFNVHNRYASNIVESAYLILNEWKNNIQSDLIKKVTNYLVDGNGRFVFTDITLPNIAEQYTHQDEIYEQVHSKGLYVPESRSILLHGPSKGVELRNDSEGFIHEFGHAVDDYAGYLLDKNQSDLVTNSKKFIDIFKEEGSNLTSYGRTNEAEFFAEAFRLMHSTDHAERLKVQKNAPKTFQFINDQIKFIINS
BoNT A protease: blocks Botulinum neurotoxin A light chain protease; multiplex microsphere protease substrate cleavage, flow cytometry; hit rate 0.17% among 360,000; inhibition, % at 10 µM
Autofluor counter: flagged as autofluorescent in microsphere protease counterscreen; compound autofluorescence counterscreen, microsphere flow cytometry; stronger effect = higher value; fluorescence intensity (concentration not given with the values); hit rate 3.1% among 360,000; in the data active means fluorescence intensity above about 16000; inconclusive means no clear call, values can overlap the other calls
BoNT F protease: BoNT F light chain protease inhibition; Multiplex microsphere protease cleavage assay, flow cytometry; AID 588497; inhibition, % at 10 µM; hit rate 0.22% among 360,000; in the data active means inhibition above about 35%, passing the limit was not always enough; inconclusive means no clear call, values can overlap the other calls
Numbers stand for hits; . = inactive; ? = inconclusive; ! = a repeat was not active. A selection: hits, their analogues and other compounds. The true share with any hit is near 3.5%. Unless noted, no stated cut-off is given here; in the data, active means inhibition above about 30%; inconclusive means no clear call, values can overlap the other calls; inactive means below that.

SMILES	Anthrax LF prot	BoNT A protease	Autofluor counter	BoNT F protease
CCCCCC(=O)OCc1ccc(C2=CC(=O)CC(C)(C)C2=O)cc1	.	.	.	.
CCc1c(C(=O)NCc2ccc3c(c2)OCO3)[nH]c(C)c1C(C)=O	.	.	17026	.
O=c1[nH]c(=O)n(Cc2ccc(F)cc2)c(O)c1C=NCCCn1ccnc1	.	.	20628	.
O=C(Nc1ccccc1Cl)c1cnccn1	.	.	.	.
CCc1nnc2sc(-c3cc(-c4ccccc4)nc4ccccc34)nn12	.	.	19922	.
CCOC(=O)C1=C(c2ccccc2)Nc2ncnn2C1c1cc(OC)ccc1OC (centres undefined)	.	.	21867	.
CC1(C)Cc2c(C#N)c(N)sc(=S)c2CO1	.	.	.	.
CCN(CC)c1ccc(C=Nc2cc(C)cc(C)c2)c(O)c1	.	50.2	.	.
O=C(CCc1nc(-c2ccccc2)no1)NCc1ccco1	.	.	.	.
Cc1c(-c2ccccc2)[n+](=O)c2c(n1[O-])CCC2	.	.	.	.
CCOC(=O)c1nnc(-c2ccccc2)nc1NCc1ccccc1	.	.	24408	.
CCC1(C)Cc2c(sc3nnn(Cc4ccccc4Cl)c(=O)c23)CO1 (centres undefined)	.	.	20244	.
Cc1cc(C)cc(NC(=O)CSc2nnc(Cc3cccn3C)n2-c2ccc(F)cc2)c1	.	.	.	.
C/C(=C\c1ccccc1)C(=O)n1nnc2ccccc21	.	.	17498	.
CCCC(=O)N1CCCC(c2cc(C(=O)Nc3ccccc3)no2)C1 (centres undefined)	.	.	.	.
CC(NC(=O)NC12CC3CC(CC(C3)C1)C2)C1CCCO1 (centres undefined)	.	?	21432	.
CC(C)N1CCOC1c1ccccc1 (centres undefined)	.	.	.	.
Cc1nc2cc(OC3(C)CCN(Cc4ccc(OC(F)(F)F)cc4)C3)ccc2s1 (centres undefined)	.	.	.	.
O=C(Nc1nnc(COc2ccccc2)s1)C1CCN(S(=O)(=O)c2ccc(Cl)cc2)CC1	.	.	23493	.
C[C@H]1CN([C@@H](C)CO)S(=O)(=O)c2ccc(Br)cc2O[C@H]1CN(C)C(=O)CCN1CCCCC1	.	.	.	.
Cc1ccc(NC(=O)C(c2ccccc2)N2CCN(CC(=O)N3CCOCC3)CC2)cc1Cl (centres undefined)	.	.	.	.
CC1(C(=O)NC2CCCC2)CCC(=O)N1CCCn1ccnc1 (centres undefined)	.	.	.	.
COc1cc(C(=O)OCC(=O)Nc2ccc(F)cc2F)cc(OC)c1OC	.	?	20961	.
COC(=O)C1=C(C)N=c2s/c(=C/c3ccoc3)c(=O)n2C1c1ccccc1 (centres undefined)	.	.	21630	.
O=C1c2ccccc2C(c2nnnn2-c2ccc3c(c2)OCCO3)N1Cc1cccnc1 (centres undefined)	.	.	.	.
SMILES	Anthrax LF prot	BoNT A protease	Autofluor counter	BoNT F protease
CC(NC(=O)OCc1ccccc1)C(=O)NCC1CCCO1 (centres undefined)	.	.	22834	.
Cc1ccc(C(=O)OCC(=O)N2CCOCC2)cc1	.	.	.	.
COc1ccc(CCNC(=O)COC(=O)c2cc(S(=O)(=O)N3CCCC3)ccc2O)cc1	.	.	.	.
O=[N+]([O-])c1cc(F)c(N2CCCCC2)cc1N1CCOCC1	.	.	.	.
Cn1c(=O)c2c(nc(NCc3ccc4c(c3)OCO4)n2Cc2ccccc2Cl)n(C)c1=O	.	.	17237	.
CCOC(=O)N1CCC(Nc2c(Nc3cccc(CC)c3)c(=O)c2=O)CC1	.	.	18932	.
O=C(Nc1ccc(F)c(Cl)c1)c1cc(C2CCCCN2C(=O)c2ccccc2)on1 (centres undefined)	.	.	.	.
COc1ccc(Br)c(C(=O)N(C)CC(=O)Nc2ccc(N3CCOCC3)cc2)c1	.	.	21018	.
O=C(O)c1ccccc1-c1c2cc(I)c(=O)c(I)c-2oc2c(I)c(O)c(I)cc12	32.9	64.3	.	38.2!
Nc1ccccc1C#Cc1ccccc1	.	.	.	.
Cc1ccc(NC(=O)c2ccccc2)s1	.	.	24292	.
CCCCn1nc(NC(=O)c2cccs2)c2cc3ccccc3nc21	.	.	21346	.
CS(=O)(=O)N1CCN(c2ccc([N+](=O)[O-])c(NCCN3CCOCC3)c2)CC1	.	.	18351	.
COc1cc(NC(=O)C2CC(=O)NC3=C2C(=O)CC(C)(C)C3)c(OC)cc1Cl (centres undefined)	.	.	?	?
CCOC(=O)c1ccc(NC(=O)CSc2nnnn2CCCO)cc1	.	.	22895	.
C=C(C)CSc1nnc(-c2cc(OC)c(OC)c(OC)c2)n1N	.	.	21195	.
CCCc1cc(-c2n[nH]c(=S)n2-c2cccc(C)c2)cs1	.	.	.	.
COc1cccc(CN2CCC2(C)C(=O)Nc2ccc3c(c2)CCN3C(C)=O)c1F (centres undefined)	.	.	.	.
O=C(CSc1nc(-c2ccccc2)cs1)NC(=O)NCc1ccco1	.	.	.	.
Cn1cccc1C(=O)Nc1ccc(Cl)c(S(=O)(=O)N2CCCCC2)c1	.	.	.	.
c1ccc2c(c1)OCC(c1nn3c(Cn4nnc5ccccc54)nnc3s1)O2 (centres undefined)	.	?	16268	.
COc1cccc(CNC(=O)[C@@H]2CCCN2)c1	.	.	.	.
CN(C(=S)NC(=O)C1CCCC1)c1ccccc1	.	.	.	.
CCOC(=O)c1oc2ccc(S(=O)(=O)N3CCOCC3)cc2c1C	.	?	16344	.
COc1ccc2ccccc2c1CN1CCN(C)CC1	.	?	19346	.
SMILES	Anthrax LF prot	BoNT A protease	Autofluor counter	BoNT F protease
CCCCCOc1ccc(C(=O)NCC2(c3ccccc3)CCOCC2)cc1	.	.	16606	.
c1ccc(-c2nn3c(Cn4nnc5ccccc54)nnc3s2)nc1	.	.	.	.
CCOC(=O)C1=C(C)NC(C)=C(C(=O)OCC)C1C(=O)OCC(=O)NC1CCCCC1	.	.	.	.
CCOC(=O)c1ccc(NC(=O)CN2C(=O)CNC2=O)cc1	.	.	23272	.
CCC(C)Sc1ccc(-c2nc3cc(C)ccn3c2NC2CCCCC2)cc1 (centres undefined)	.	.	20914!	.
CC(C)(C)OC(=O)N[C@@H](Cc1ccccc1)c1nnc(SCC(=O)O)o1	.	.	.	.
Cc1cccc(NC(=O)C23CCC(C)(/C(=N/O)C2)C3(C)C)c1 (centres undefined)	.	.	.	.
CCOC(=O)N1CCC(Nc2c(NCCN3CCN(Cc4ccccc4)CC3)c(=O)c2=O)CC1	.	.	21681	.
Cc1oc(-c2ccc3c(c2)OCCO3)cc1C(=O)O	.	.	.	.
NC(=O)CC1NC(=O)c2ccccc21 (centres undefined)	.	.	23615	.
O=C(Nc1ccc(C(=O)N2CCCCC2)cc1)C1CC1	.	.	.	.
O=C1CCCC2=C1C1(CCCCC1)N=C(Nc1nc3ccccc3s1)N2	.	.	16571	.
Cc1ccc(C(=C2C3C=CC2C2C(=O)NC(=O)C32)c2ccc(C)cc2)cc1 (centres undefined)	.	.	20213	.
C=CCn1c(SCC(=O)O)nc2sc(CC)cc2c1=O	.	.	.	.
CC12CN3CC(C)(CN(C1)C3c1cccs1)C2O (centres undefined)	.	.	17129	.
N#C/C(=C/c1ccc(N2CCCCCC2)o1)c1ccc(Cl)cc1	.	.	22830	.
